Results reported in PubChem BioAssay (NCI).
The panel holds about 83,000 compounds, 20% with a hit somewhere; the sample as a whole holds those more often.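 Plates (96-well) were seeded with cells, treated with compound at one concentration, and incubated for 48 hours before percent growth was determined.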 Unmarked numbers belong to inactive results. Calls of active or inactive are those of the source. How the source made its calls: active means growth percent below 10; inactive means the rest.

Assays:
Experiment in all cases: NCI-60 one-dose screen, 48 h (100 = growth as untreated, 0 = no growth, -100 = all killed)
Conditions in all cases: 10 µM unless noted
T-47D breast = system: T-47D breast
MDA-MB-435 melanoma = system: MDA-MB-435 melanoma
SW-620 colon = system: SW-620 colon
MCF7 breast = system: MCF7 breast
HCT-116 colon = system: HCT-116 colon
HCC-2998 colon = system: HCC-2998 colon
KM12 colon = system: KM12 colon
BT-549 breast = system: BT-549 breast

Row | Structure (SMILES) | growth (T-47D breast) | growth (MDA-MB-435 melanoma) | growth (SW-620 colon) | growth (MCF7 breast) | growth (HCT-116 colon) | growth (HCC-2998 colon) [%] | growth (KM12 colon) | growth (BT-549 breast)
1 | Cc1cc(C)cc(S(=O)(=O)n2ccc(-c3ccc4c(c3)CCC(C)(C)O4)n2)c1 | 58.2% | 93.8% | 88.3% | 81.5% | 77.8% | 88.2 | 82.7% | 
2 | c1ccc2c(-c3nc4ccccc4[nH]3)cccc2c1 | 36% |  | 16.8% | 17.2% | 16.7% | 57.5 | 21.8% | 24.3%
3 | COc1cccc(-c2nc3cc(NC(=O)c4ccc(Cl)c(C#N)c4)ccc3o2)c1 | -20.4% (active) | -73.3% (active) | 46.9% | 8% (active) | -92.2% (active) | 29.6 | -51.8% (active) | 
4 | CC(=O)c1ccc(NS(=O)(=O)c2ccc([N+](=O)[O-])cc2)cc1 | 86.3% |  | 108% | 99.3% | 102% |  | 111% | 102%
5 | COc1cc(/C=C/c2cc(/C=C/c3ccc(O)c(OC)c3)n(C(=O)Cc3ccccc3)n2)ccc1O | -7.75% (active) | -10.2% (active) | 4.63% (active) | -0.783% (active) | 1.23% (active) | 17.2 | 9.39% (active) | 
6 | COc1cc(/C=C/c2cc(/C=C/c3ccc(O)c(OC)c3)n(C(=O)c3ccc(Cl)cc3)n2)ccc1O | 11.2% |  | 16.4% | 20.1% | 0.953% (active) | 52 | 10.8% | 
7 | COc1ccc(NC(=O)c2ccccc2-c2ccccc2)c(C(N)=O)c1 | 34% | -22.6% (active) | 24.7% | 25.5% | 27% | 76.7 | 19.2% | 
8 | COc1ccc(NC(=O)[C@@H]2C[C@H]2c2ccccc2)c(C(N)=O)c1 | 91.1% | 51.8% | 90.9% | 97.7% | 108% | 94.7 | 87.4% | 
9 | COc1ccc(-c2cc(-c3cccnc3)nc3sc(C(=O)Nc4ccccc4)c(N)c23)cc1OC | 55.8% | 76.1% | 85.5% | 65.4% | 50.5% | 80.3 | 61.3% | 
10 | COc1ccc(-n2cnc3cc(C(=O)N4CCCCC4)ccc32)cc1 | 91% | 102% | 104% | 103% | 98.3% | 104 | 107% | 
11 | C[C@H]1c2cccc(O)c2C(O)=C2C(=O)[C@]3(O)C(O)=C(C(N)=O)C(=O)[C@@H](N(C)C)[C@@H]3[C@@H](O)[C@@H]21 | 53.1% |  | 65.9% | 58.9% | 18.6% | 27.1 | 54.1% | 33.8%
12 | O=Nc1c2cccnc2n2nnc3ccc(Cl)cc3c12 | 12.1% |  | -67.3% (active) | -10.6% (active) | 0.54% (active) | 93.1 | 25.2% | 
13 | Cc1cc(-c2ccccc2)cc(C)n1 | 114% |  | 109% | 93.5% | 104% | 107 | 112% | 113%
14 | O=C(c1ccc(Cl)cc1)c1ccc(Cl)cc1 | 101% | 107% | 103% | 104% | 110% | 96.7 | 110% | 
15 | CCCCCCCSc1ncnc2[nH]ncc12 | 51.9% |  | 61.9% | 81.7% | 62.7% | 119 | 83.2% | 88.4%
16 | C[N+]1(C)C2CC[C@@H]1CC(OC(=O)C(O)c1ccccc1)C2 (stereo not given in full) | 109% |  | 109% | 106% | 102% |  | 109% | 99.6%
17 | COc1ccc(C2=NN(C=O)C(c3cccc(Nc4ccnc5cc(Cl)ccc45)c3)C2)cc1 (stereo not given) | 25.1% |  | 24.8% | 15.7% | 12% |  | 27.4% | 1.59% (active)
18 | CC1CN(C2CCCCC2)C(=O)NC1=O (stereo not given) | 93% |  | 102% | 101% | 101% |  | 111% | 104%
19 | CCCCCCCCCCN1CCC(N2CCCCC2)CC1 | -55.9% (active) |  | -56.9% (active) | -60.8% (active) | -65.2% (active) |  | -6.35% (active) | 37.5%

Row | Structure (SMILES) | growth (T-47D breast) | growth (MDA-MB-435 melanoma) | growth (SW-620 colon) | growth (MCF7 breast) | growth (HCT-116 colon) | growth (HCC-2998 colon) [%] | growth (KM12 colon) | growth (BT-549 breast)
20 | CCCCCCC(CC#N)(CCC)CCCC (stereo not given) | 112% |  | 107% | 96.1% | 104% | 110 | 111% | 120%
21 | Nc1nc2c(nnn2Cc2ccc(Cl)c(Cl)c2)c(=O)[nH]1 | 84.3% |  | 99.9% | 93.7% | 104% | 116 | 90.2% | 99.4%
22 | O=C(Nc1nn2c(-c3cc(C(F)(F)F)cc(C(F)(F)F)c3)nnc2s1)C1CCCC1 | 11.6% | 12.5% | 15.5% | 6.67% (active) | -29.7% (active) |  | 11.1% | 
23 | COc1ccc(NC(=O)c2ccc(-c3ccccc3)cc2)c(C(N)=O)c1 | 88.6% | 98.5% | 110% | 96.6% | 106% | 102 | 99.2% | 
24 | COc1ccc(CC(=O)Nc2nn3c(-c4cc(C(F)(F)F)cc(C(F)(F)F)c4)nnc3s2)cc1 | 42.7% | 57.1% | 84.2% | 66.9% | 61.9% |  | 65.7% | 
25 | COc1ccc(-c2nnc3c4[nH]cnc4ncn23)c(OC)c1 | 28.5% | 13.2% | 23.2% | 7.19% (active) | 14.8% | 26.3 | 22.5% | 
26 | Fc1ccc(-c2nn3c(-c4cc(C(F)(F)F)cc(C(F)(F)F)c4)nnc3s2)cc1 | 51.8% | 76.3% | 65.8% | 68.7% | -17.3% (active) |  | 77.5% | 
27 | CC(=O)c1ccccc1NC(=O)C(C)(c1ccccc1)c1ccccc1 | 67.7% |  | 93.4% | 102% | 42.1% |  | 85% | 75.7%
28 | COc1ccc(-c2cc(-c3cccnc3)nc(S(=O)(=O)CC(=O)Nc3ccc(C)cc3)c2C#N)cc1OC | 64% | 98.6% | 98.3% | 88.4% | 85.8% | 91.9 | 95.9% | 
29 | FC(F)(F)c1cc(-c2nnc3n2N=C(N2CCCC2)CS3)cc(C(F)(F)F)c1 | 64% | 96.8% | 95.9% | 95.3% | 42.5% |  | 89.2% | 
30 | CCOC(=O)N1CCC(N=C2CSc3nnc(-c4cc(C(F)(F)F)cc(C(F)(F)F)c4)n3N2)CC1 | 34% | 24.9% | 36.2% | 13.6% | -10.9% (active) |  | 34.5% | 
31 | Cc1cc(=O)oc2cc(OCCn3c(C)nn(-c4ccc(Cl)cc4)c3=O)ccc12 | 47.4% |  |  | 15.8% | 15.1% |  | 31.4% | 56.7%
32 | CCCCCCCCCCNCCSS(=O)(=O)O | 88.7% |  | 81.8% | 19.2% | 52.9% | 76.4 | 4.36% (active) | 113%
33 | N#Cc1c(-c2ccccc2)cc(-c2ccccc2)n(CCCCC(=O)O)c1=O | 103% |  | 90.9% | 78.2% | 93.3% |  | 79.7% | 91%
34 | C1=C(Cc2ccccc2)n2cnc3ncnc(c32)S1 | 29.6% | 26.5% | 69% | 20.3% | 57.1% | 70.2 | 69.6% | 
35 | O=c1sc2ncnc3ncn1c32 | 34.5% | 29.5% | 73.1% | 22.4% | 50.9% | 79.5 | 70% | 
36 | COc1ccc([N+](=O)[O-])c(S(=O)(=O)c2ccc(Cl)cc2)n1 | 65.2% | 40.9% | 14.4% | 18.1% | 20.9% | 104 | 97.7% | 
37 | C/C=C(/C(=C/C)c1ccc(O)cc1)c1ccc(O)cc1 | 53.5% |  | 25.6% | 20.6% | 27% | 61.7 | 20.3% | 40.7%
38 | CCc1ccc(-c2nc(SCC(=O)NC3CCCCC3)n[nH]2)cc1 |  | 59.2% | 80.5% | 88.8% | 74.2% | 76.3 | 82.2% | 84.6%
